Sm TGR block: inhibitors of Schistosoma mansoni thioredoxin glutathione reductase | Q962Y6 | purified TGR, DTNB reduction, TNB absorbance 405 nm | Potency, µM (series often up to 114 µM), most hits filed as inhibitors | actives 3% (n = 360,000) | AID 485364; active = well fitted inhibition curve with a large enough effect; inconclusive = small, poorly fitted or top-dose-only effect; inactive = no such curve, though single readings can be large or run the other way; also: nearly all actives have a fitted effect of over 60% in size
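First, TGR (20 nM dispensed) and NADPH were mixed with compound. Second, a 15 min room-temperature incubation followed. Third, further NADPH and then DTNB were added to start the reaction. Finally, TNB absorbance was monitored kinetically.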
Vaccinia Venus: vaccinia inhibition (Venus reporter). actives 0.46% (n = 330,000). Potency, µM (top dose mostly 36.5 µM), hits mostly inhibitors. Vaccinia virus Venus reporter expression, fluorescence. AID 720580; calls by dose curve; tested in A549 cells; also: nearly all actives have a fitted effect of over 30% in size
FMDV antiviral: antivirals against foot and mouth disease virus. FMDV antiviral cell-based qHTS. Potency, µM (doses to about 57.9 µM), usual class: inhibitors. actives 1.2% (n = 410,000). AID 1159524; calls by dose curve; tested in HEK293T cells; also: read-out not given here; nearly all actives have a fitted effect of over 45% in size
Lassa entry inh: Lassa virus entry inhibition. Lassa virus pseudotype entry inhibition, cell reporter. Potency, µM (highest dose often 37.9 µM), actives largely listed as inhibitors. actives 1.2% (n = 300,000). AID 540256; calls by dose curve; tested in HEK293 cells; also: nearly all actives have a fitted effect of over 50% in size
Marburg entry inh: blocks Marburg virus binding to or entry into cells; Marburg virus pseudotyped entry inhibition, cell reporter; actives 1.8% (n = 300,000); Potency, µM (top dose mostly 37.8 µM), usual class: inhibitors; AID 540276; calls by dose curve; tested in HEK293 cells
Vaccinia mCherry: inhibitors of vaccinia virus infection (mCherry reporter signal) | Vaccinia virus mCherry reporter infection, fluorescence | Potency, µM (series often up to 36.5 µM), hits mostly inhibitors | actives 0.63% (n = 310,000) | AID 720579; calls by dose curve; tested in A549 cells; also: nearly all actives have a fitted effect of over 35% in size
Large screens that a line does not name were inactive. An excerpt weighted towards active compounds, which were near 5.4% of everything screened.

O=C(c1ccc(COc2ccccc2Cl)o1)N1CCN(c2ccccc2)CC1	none (no result: Lassa entry inh, Marburg entry inh)
Cc1ccc2cc(C#N)c(N3CCCN(C(=O)C4CCCO4)CC3)nc2c1C (stereo unspecified)	none (no result: Vaccinia Venus, Vaccinia mCherry)
COc1ccc(C2C(=O)N(C3CCCCC3)CC(=O)N2CCc2ccc(C)cc2)cc1OC (stereo unspecified)	Lassa entry inh inconclusive (no result: Marburg entry inh)
COc1cccc(-c2cccc(NC(=O)C3CCN(Cc4ccc(C)o4)CC3)c2)c1	Sm TGR block 50.1µM (no result: Vaccinia Venus, Lassa entry inh, Marburg entry inh, Vaccinia mCherry)
COc1ccc(NC(=O)Nc2cccc3ccccc23)cc1S(N)(=O)=O	Lassa entry inh 4µM
Cc1cc(-c2ccco2)n(-c2ccccc2)n1	Sm TGR block 4µM, Lassa entry inh inconclusive (no result: Vaccinia Venus, Vaccinia mCherry)
Cc1cccc2c(N3CCCC3)nc(CNS(=O)(=O)c3ccc4ccccc4c3)nc12	none (no result: Sm TGR block, Lassa entry inh, Marburg entry inh)
Cc1cccn2c(=O)c(/C=C(\C#N)C(=O)NC3CCS(=O)(=O)C3)c(Oc3ccccc3Cl)nc12 (stereo unspecified)	FMDV antiviral 20µM, Marburg entry inh inconclusive
COc1cc(C(=O)NC2CCCNC2)cc(OC)c1OC (stereo unspecified)	Sm TGR block 35µM (no result: Vaccinia Venus, FMDV antiviral, Lassa entry inh, Marburg entry inh, Vaccinia mCherry)
CCCSc1ccc2nc(NC(=O)OC)[nH]c2c1	Vaccinia Venus inconclusive, Lassa entry inh 2.1µM, Marburg entry inh inconclusive, Vaccinia mCherry inconclusive
CCOC(=O)C1CCN(Cc2nc3ccc([N+](=O)[O-])cc3c(=O)n2-c2ccc(OC)cc2OC)CC1	Sm TGR block 32µM (no result: Vaccinia Venus, Lassa entry inh, Marburg entry inh, Vaccinia mCherry)
CCn1c(SCC(N)=O)nc2cc(S(=O)(=O)N3CCOCC3)ccc21	none
COC(=O)c1cccc(NC(=O)c2ccc(S(=O)(=O)N(C)c3ccccc3OC)cc2)c1	FMDV antiviral 35µM (no result: Sm TGR block, Lassa entry inh, Marburg entry inh)
Cc1cccc(NC(=O)COC(=O)c2ccc3c(=O)n4c(nc3c2)CCC4)c1	Lassa entry inh inconclusive
CCOc1ccc(NC(=O)CSC2=Nc3ccccc3C3=NC(CC(=O)NCc4ccccc4OC)C(=O)N23)cc1 (stereo unspecified)	Lassa entry inh inconclusive (no result: Marburg entry inh)
COc1ccccc1S(=O)(=O)Cc1ccc(C(=O)N2CCN(c3ccccc3)CC2)o1	FMDV antiviral inconclusive (no result: Vaccinia Venus, Vaccinia mCherry)
Cc1ccc(NC(=O)CSc2ccc(-c3ccco3)nn2)cc1	Sm TGR block 10µM, Lassa entry inh inconclusive
COc1ccc2cc(CNCc3ccccc3Cl)c(N3CCCC(CO)C3)nc2c1 (stereo unspecified)	none (no result: Sm TGR block, Lassa entry inh, Marburg entry inh)
COC(=O)N1C(=O)[C@](c2ccccc2)(C2CCCC2)N1C(=O)OC	Sm TGR block 20µM, FMDV antiviral inconclusive (no result: Lassa entry inh, Marburg entry inh)
CCN1C(=O)N/C(=C/c2ccc(C)o2)C1=O	Sm TGR block 35µM (no result: Vaccinia Venus, Vaccinia mCherry)
CC1CCN(S(=O)(=O)c2ccc3c(c2)CCN3C(=O)Nc2ccc(Br)cc2)CC1	Lassa entry inh inconclusive, Marburg entry inh inconclusive
O=C(c1ccco1)N1CCN(C(=O)c2ccc(COc3ccc(Cl)cc3Cl)o2)CC1	FMDV antiviral inconclusive, Lassa entry inh 13µM, Marburg entry inh inconclusive (no result: Sm TGR block, Vaccinia Venus, Vaccinia mCherry)
Cc1ccc(N2C(=O)/C(=C/c3ccc(CN(CCC#N)S(C)(=O)=O)o3)C(=O)NC2=S)cc1	Sm TGR block 2.82µM
O=C(Nc1cc(C(F)(F)F)ccc1Cl)c1cc(S(=O)(=O)NCc2ccccc2)ccc1F	none (no result: Marburg entry inh)
O=C(c1cc2nc(-c3ccco3)cc(C(F)(F)F)n2n1)N1CCCCCC1	Sm TGR block 35µM (no result: FMDV antiviral)
Cc1ccc(OCCCCCCN2CCNCC2)cc1	Marburg entry inh 14µM (no result: Sm TGR block)
CC1(C)N=C(N)N=C(N)N1c1ccc(CCCCc2ccccc2)cc1	Vaccinia Venus inconclusive, FMDV antiviral 3.5µM, Vaccinia mCherry 3.2µM (no result: Sm TGR block, Lassa entry inh, Marburg entry inh)
Cc1ccc(C2C=C(c3ccc(Cl)cc3)Nc3nc(NC(=O)c4ccco4)nn32)cc1 (stereo unspecified)	Sm TGR block 12.6µM, FMDV antiviral inconclusive, Marburg entry inh inconclusive
CSc1nnc(CNS(=O)(=O)c2ccc(F)cc2F)n1-c1ccccc1C	none (no result: Sm TGR block, Lassa entry inh, Marburg entry inh)
Cc1cc(NCc2ccccn2)n2nc(C)c(-c3ccc(Cl)cc3)c2n1	Vaccinia Venus inconclusive, Lassa entry inh inconclusive, Marburg entry inh 10µM, Vaccinia mCherry inconclusive
COc1ccccc1CNC(=O)Cn1c(=O)nc(-c2ccccc2F)c2cc(Cl)ccc21	Lassa entry inh inconclusive (no result: Marburg entry inh)
Cc1cccc(C)c1NC(=O)CC1SC2=NCCN2C1=O (stereo unspecified)	Sm TGR block 25µM

Assay outcomes deposited in PubChem BioAssay by National Center for Advancing Translational Sciences (NCATS).
